Assay results taken from PubChem BioAssay (NCATS).
Results filed as inconclusive are left out. Active and inactive are the calls of the source. Calls come from the whole dose curve; as a rule, active = well fitted curve in the direction sought with a large enough effect; inconclusive = small, poorly fitted or top-dose-only effect, or another doubt; inactive = no such curve, though single readings can be large; an effect the other way counts as inactive or inconclusive.

Experiments:
[1] = qHTS of pediatric cancer cell lines to identify multiple opportunities for drug repurposing: Primary screen for TC32 cells (AID 1347089); note: nearly all actives have a fitted effect of over 60% in size
How it was run: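 A viability screen of TC32 cells was run over 48 h, with primary MIPE doses spanning 0.78 nM–46 µM and NPC doses 0.59 nM–46 µM. ATP luminescence (CellTiter-Glo) served as the read-out.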

[2] = qHTS of pediatric cancer cell lines to identify multiple opportunities for drug repurposing: Primary screen for SJ-GBM2 cells (AID 1347091)
How it was run: (§1)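 Cell viability, CellTiter-Glo luminescence; 500-1,000 cells/well, 8- or 11-point titration, 48 h compound exposure at 37 degrees C, 5% CO2. Controls: DMSO neutral, bortezomib 2.3 µM final as positive.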

[3] = qHTS of pediatric cancer cell lines to identify multiple opportunities for drug repurposing: Primary screen for A673 cells (AID 1347092); note: nearly all actives have a fitted effect of over 45% in size
How it was run: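 Titration-based qHTS on A673 cells: MIPE compounds spanned 11 points (0.78 nM to 46 µM final), NPC compounds 8 points (0.59 nM to 46 µM final). Viability after 48 h was measured by ATP luminescence.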

[4] = qHTS of pediatric cancer cell lines to identify multiple opportunities for drug repurposing: Primary screen for SK-N-MC cells (AID 1347093)
How it was run: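 Metabolically active cells were quantified by ATP-dependent luminescence (CellTiter-Glo, 15 min at room temperature) following 48 h treatment. Cells had been plated at 500-1,000 per well and settled for 5 h beforehand.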

[5] = qHTS of pediatric cancer cell lines to identify multiple opportunities for drug repurposing: Primary screen for BT-37 cells (AID 1347094)
How it was run: (§2)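 ATP-based luminescence (CellTiter-Glo) quantifies viability after a 48-hour exposure. Compounds are dosed across 8 or 11 final concentrations; DMSO and 2.3 µM bortezomib serve as controls.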

[6] = qHTS of pediatric cancer cell lines to identify multiple opportunities for drug repurposing: Primary screen for NB-EBc1 cells (AID 1347095)
How it was run: as §2

[7] = qHTS of pediatric cancer cell lines to identify multiple opportunities for drug repurposing: Primary screen for U-2 OS cells (AID 1347096); note: nearly all actives have a fitted effect of over 50% in size
How it was run: (§3)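 Cells (500-1,000/well) rested 5 h, then received compounds for 48 h; metabolically active cells were measured by CellTiter-Glo luminescence. Final concentrations spanned up to 46 µM (MIPE, 11-point) or 0.59 nM-46 µM (NPC, 8-point) in primary screens, 11-point in follow-ups.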

[8] = qHTS of pediatric cancer cell lines to identify multiple opportunities for drug repurposing: Primary screen for Saos-2 cells (AID 1347097); note: nearly all actives have a fitted effect of over 40% in size
How it was run: as §2

[9] = qHTS of pediatric cancer cell lines to identify multiple opportunities for drug repurposing: Primary screen for SK-N-SH cells (AID 1347098); note: nearly all actives have a fitted effect of over 65% in size
How it was run: as §3

[10] = qHTS of pediatric cancer cell lines to identify multiple opportunities for drug repurposing: Primary screen for NB1643 cells (AID 1347099); note: nearly all actives have a fitted effect of over 50% in size
How it was run: as §2

[11] = qHTS of pediatric cancer cell lines to identify multiple opportunities for drug repurposing: Primary screen for LAN-5 cells (AID 1347100)
How it was run: as §3

[12] = qHTS of pediatric cancer cell lines to identify multiple opportunities for drug repurposing: Primary screen for BT-12 cells (AID 1347101); note: nearly all actives have a fitted effect of over 25% in size
How it was run: as §3

[13] = qHTS of pediatric cancer cell lines to identify multiple opportunities for drug repurposing: Primary screen for Rh18 cells (AID 1347102); note: nearly all actives have a fitted effect of over 65% in size
How it was run: as §3

[14] = qHTS of pediatric cancer cell lines to identify multiple opportunities for drug repurposing: Primary screen for OHS-50 cells (AID 1347103); note: nearly all actives have a fitted effect of over 40% in size
How it was run: as §3

[15] = qHTS of pediatric cancer cell lines to identify multiple opportunities for drug repurposing: Primary screen for RD cells (AID 1347104); note: nearly all actives have a fitted effect of over 55% in size
How it was run: as §2

[16] = qHTS of pediatric cancer cell lines to identify multiple opportunities for drug repurposing: Primary screen for MG 63 (6-TG R) cells (AID 1347105); note: nearly all actives have a fitted effect of over 50% in size
How it was run: as §2

[17] = qHTS of pediatric cancer cell lines to identify multiple opportunities for drug repurposing: Primary screen for control Hh wild type fibroblast cells (AID 1347106); note: nearly all actives have a fitted effect of over 55% in size
How it was run: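 Viability after 48 h compound treatment at 37C, 500-1,000 cells/well, read as ATP luminescence with CellTiter-Glo. Primary screens used 11-point (MIPE, 0.78 nM-46 µM) or 8-point (NPC, 0.59 nM-46 µM) final concentrations; follow-up screens used 11-point dilutions.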

[18] = qHTS of pediatric cancer cell lines to identify multiple opportunities for drug repurposing: Primary screen for DAOY cells (AID 1347090); note: nearly all actives have a fitted effect of over 55% in size
How it was run: as §1

Measured: Potency
Potency is the fitted concentration of half-maximal effect.

c1nc2nc(Nc3ccc(N4CCOCC4)cc3)nc(NC3CCCCC3)c2[nH]1
inactive: [7] | [17]
active: [1] 4.66 µM | [2] 1.48 µM | [3] 4.69 µM | [4] 0.935 µM | [5] 21.7 µM | [6] 3.72 µM | [8] 4.69 µM | [9] 4.29 µM | [10] 1.66 µM | [11] 0.469 µM | [12] 21.7 µM | [13] 9.35 µM | [14] 2.17 µM | [15] 13.2 µM | [16] 11.8 µM

C=CC(=O)N1CCC[C@@H](n2nc(-c3ccc(Oc4ccccc4)cc3)c3c(N)ncnc32)C1
inactive: [1] | [7] | [17]
active: [18] 23.5 µM | [3] 9.35 µM | [4] 0.372 µM | [6] 10.5 µM | [8] 11.8 µM | [9] 12.1 µM | [10] 2.35 µM | [11] 16.6 µM | [13] 18.7 µM | [15] 33.2 µM | [16] 23.5 µM

CC1(C)OC2=C(C(=O)c3ccccc3C2=O)[C@H](NCc2ccccc2)[C@H]1O
active: [1] 18.6 µM | [2] 7.43 µM | [3] 0.469 µM | [4] 1.48 µM | [5] 8.63 µM | [6] 2.35 µM | [7] 9.35 µM | [8] 5.9 µM | [9] 4.82 µM | [10] 4.18 µM | [11] 5.26 µM | [12] 13.7 µM | [13] 7.43 µM | [14] 4.32 µM | [15] 10.5 µM | [16] 9.35 µM | [17] 23.5 µM

Cc1nc2cnc3ccc(C#Cc4cccnc4)cc3c2n1-c1ccc(C(C)(C)C#N)cc1
active: [1] 0.33 µM | [18] 0.118 µM | [3] 0.0093 µM | [4] 0.0469 µM | [5] 0.217 µM | [6] 0.833 µM | [8] 0.235 µM | [9] 0.0681 µM | [10] 3.32 µM | [11] 5.9 µM | [14] 0.0968 µM | [16] 0.0743 µM

CC1COC2(CCN(c3nc(=O)c4cc(C(F)(F)F)cc([N+](=O)[O-])c4s3)CC2)O1 (configuration not stated)
not listed: [15] | [18]
inactive: all other assays above

CC(C)Nc1cc(C(F)(F)F)cc2nc(NC(=O)c3cccnc3)nn12
active: [4] 16.6 µM
not listed: [2] | [3] | [7] | [8] | [9] | [10] | [17]
inactive: all other assays above

Cc1c(NC(=O)OC[C@@H]2COCCN2)cn2ncnc(Nc3ccc4c(cnn4Cc4cccc(F)c4)c3)c12
inactive: [1] | [17]
active: [18] 0.0743 µM | [3] 0.0469 µM | [4] 0.0935 µM | [11] 20.9 µM | [12] 24.3 µM | [16] 0.187 µM

CNC(=O)c1ccccc1Nc1nc(Nc2ccc(N3CCOCC3)cc2OC)ncc1Cl
active: [1] 3.3 µM | [2] 2.35 µM | [3] 1.87 µM | [4] 0.209 µM | [5] 7.69 µM | [6] 0.662 µM | [7] 18.7 µM | [8] 1.18 µM | [9] 6.07 µM | [10] 0.332 µM | [11] 0.264 µM | [13] 5.9 µM | [14] 0.306 µM | [15] 0.469 µM | [16] 0.935 µM

Cc1ccc2nc(NC(=O)CSc3nc4c(c(=O)n3-c3ccccc3)SCC4)sc2c1
inactive: [1]
active: [18] 18.7 µM | [3] 14.8 µM | [4] 26.4 µM | [8] 14.8 µM | [11] 14.8 µM | [12] 5.44 µM | [14] 13.7 µM

C[C@@H](Oc1cc(-n2cnc3ccc(CN4CCN(C)CC4)cc32)sc1C(N)=O)c1ccccc1C(F)(F)F
active: [1] 0.294 µM | [2] 0.0296 µM | [4] 0.105 µM | [5] 0.153 µM | [6] 0.0469 µM | [7] 29.6 µM | [9] 0.108 µM | [10] 0.0235 µM | [11] 0.0332 µM | [12] 24.3 µM | [13] 20.9 µM | [14] 0.0968 µM
inactive: [16]

COc1c(OCCCN2CCOCC2)ccc2c3n(c(=NC(=O)c4cnc(N)nc4)nc12)CCN3
active: [1] 2.55 µM | [2] 2.04 µM | [3] 0.162 µM | [4] 0.0288 µM | [6] 0.102 µM | [8] 0.0512 µM | [11] 0.407 µM | [13] 0.0812 µM | [14] 0.0211 µM | [15] 0.0724 µM | [16] 0.0407 µM
inactive: [7] | [17]

O=C(Nc1ncc(-c2cc(C(F)F)nn2-c2c(Cl)cccc2Cl)s1)C1CC1
active: [1] 1.31 µM | [2] 0.332 µM | [4] 0.296 µM | [5] 0.863 µM | [6] 0.296 µM | [7] 1.87 µM | [8] 0.209 µM | [9] 0.482 µM | [10] 3.32 µM | [11] 0.332 µM | [12] 0.968 µM | [14] 0.432 µM | [15] 0.418 µM
